From article PMC5700166 come the findings set out here.

For this experiment, the target named is GST-Hu-p50 (Homo sapiens, UniProt P19838 7-356). Kind of experiment: protein-binding microarray (PBM); PBM: ~300 nM protein, 6 mM HEPES pH 7.8, 80 mM KCl, 0.5 mM EDTA, 0.5 mM EGTA, 6% glycerol, 35 ng/ul poly-dIdC, 1% milk, 1 h, room temperature; Ap Aiptasia and Nv Nematostella (sea anemones) / Co Capsaspora / Aq Amphimedon (sponge) / Dm Drosophila / Hu human; RHD is the Rel homology domain; high values mean tight binding. As to conditions: dsDNA, one strand shown.
Chain of GST-Hu-p50 (P19838 7-356): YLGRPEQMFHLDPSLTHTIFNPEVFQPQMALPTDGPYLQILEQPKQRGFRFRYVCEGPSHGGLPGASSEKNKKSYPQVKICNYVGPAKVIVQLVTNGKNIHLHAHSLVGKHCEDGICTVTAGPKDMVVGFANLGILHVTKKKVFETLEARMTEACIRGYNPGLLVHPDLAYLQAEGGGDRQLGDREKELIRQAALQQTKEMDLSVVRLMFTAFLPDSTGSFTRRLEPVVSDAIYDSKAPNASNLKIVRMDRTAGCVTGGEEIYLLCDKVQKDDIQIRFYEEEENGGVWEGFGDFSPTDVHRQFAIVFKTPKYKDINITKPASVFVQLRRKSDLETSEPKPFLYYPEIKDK
With “CCGATTAACATCAAATCACCCCCTGATGTTAATCGGGTCTTGATTCGCTTGACGCTGCTG”, the binding signal was found to be 4.62 z-score. For the sequence “CCGATTAACATCAAAGTACCCCCTGATGTTAATCGGGTCTTGATTCGCTTGACGCTGCTG”, the binding signal came to 4.53 z-score. With “CCGATTAACATCACGGGGGGTAATGATGTTAATCGGGTCTTGATTCGCTTGACGCTGCTG” the figure was 2.48 z-score; with “CCGATTAACATCAAAAAACCGTTTGATGTTAATCGGGTCTTGATTCGCTTGACGCTGCTG”, 1.52 z-score; with “CCGATTAACATCAGGGGAGCACCTGATGTTAATCGGGTCTTGATTCGCTTGACGCTGCTG”, 4.33 z-score. Under “CCGATTAACATCAGGCAAGTCCCTGATGTTAATCGGGTCTTGATTCGCTTGACGCTGCTG” stands 3.44 z-score; under “CCGATTAACATCAAAGGTCCCCCTGATGTTAATCGGGTCTTGATTCGCTTGACGCTGCTG”, 3.35 z-score. Sequence “CCGATTAACATCAGAAAATCCCATGATGTTAATCGGGTCTTGATTCGCTTGACGCTGCTG” had a binding signal of 3.86 z-score. Turning to “CCGATTAACATCACTGGGAATTCTGATGTTAATCGGGTCTTGATTCGCTTGACGCTGCTG”, the binding signal came out at 3.22 z-score. “CCGATTAACATCACCGGAATTCCTGATGTTAATCGGGTCTTGATTCGCTTGACGCTGCTG” yielded a binding signal of 2.71 z-score. With “CCGATTAACATCAGGGATTTTCATGATGTTAATCGGGTCTTGATTCGCTTGACGCTGCTG” the figure was 4.44 z-score. In the case of “CCGATTAACATCAAGCGTTTCCCTGATGTTAATCGGGTCTTGATTCGCTTGACGCTGCTG”, the binding signal worked out at 1.47 z-score.

Take “CCGATTAACATCAGGACGTTCCCTGATGTTAATCGGGTCTTGATTCGCTTGACGCTGCTG”: the binding signal amounted to 1.71 z-score. In the case of “CCGATTAACATCAAAACAATCCCTGATGTTAATCGGGTCTTGATTCGCTTGACGCTGCTG”, the binding signal was determined as 2.64 z-score. With “CCGATTAACATCAATCGGGAAATTGATGTTAATCGGGTCTTGATTCGCTTGACGCTGCTG” the figure was 2.28 z-score; with “CCGATTAACATCAAGGCATTCCCTGATGTTAATCGGGTCTTGATTCGCTTGACGCTGCTG”, 1.31 z-score; with “CCGATTAACATCAGGGGGGTACATGATGTTAATCGGGTCTTGATTCGCTTGACGCTGCTG”, 2.93 z-score. “CCGATTAACATCAGTCCCTAAGCTGATGTTAATCGGGTCTTGATTCGCTTGACGCTGCTG” displayed a binding signal of 2.51 z-score. With “CCGATTAACATCAAGGAAACCCCTGATGTTAATCGGGTCTTGATTCGCTTGACGCTGCTG” the figure was 5.22 z-score; with “CCGATTAACATCAACATGGGAAATGATGTTAATCGGGTCTTGATTCGCTTGACGCTGCTG”, 1.56 z-score; with “CCGATTAACATCAGGAGATACCCTGATGTTAATCGGGTCTTGATTCGCTTGACGCTGCTG”, 2.58 z-score.

For the sequence “CCGATTAACATCAGCACCCCCCCTGATGTTAATCGGGTCTTGATTCGCTTGACGCTGCTG”, the binding signal was determined as 4.3 z-score. Under “CCGATTAACATCAAGGGAAACCCTGATGTTAATCGGGTCTTGATTCGCTTGACGCTGCTG” stands 2.93 z-score; under “CCGATTAACATCAGGCTATCCCCTGATGTTAATCGGGTCTTGATTCGCTTGACGCTGCTG”, 3.43 z-score.

Take “CCGATTAACATCAACGCCCCCCCTGATGTTAATCGGGTCTTGATTCGCTTGACGCTGCTG”: the binding signal was found to be 4.25 z-score. With “CCGATTAACATCAAGGGGGGATATGATGTTAATCGGGTCTTGATTCGCTTGACGCTGCTG”, the binding signal was found to be 4.95 z-score. In the case of “CCGATTAACATCATTATGGGAAATGATGTTAATCGGGTCTTGATTCGCTTGACGCTGCTG”, the binding signal was 2.18 z-score. With “CCGATTAACATCAAAAATTTACCTGATGTTAATCGGGTCTTGATTCGCTTGACGCTGCTG” the figure was 3.82 z-score; with “CCGATTAACATCAAAAAACACCCTGATGTTAATCGGGTCTTGATTCGCTTGACGCTGCTG”, 5.16 z-score; with “CCGATTAACATCAGGGGACACCCTGATGTTAATCGGGTCTTGATTCGCTTGACGCTGCTG”, 3.82 z-score.

The sequence “CCGATTAACATCAGGGAAAACACTGATGTTAATCGGGTCTTGATTCGCTTGACGCTGCTG” showed a binding signal of 4.24 z-score. The sequence “CCGATTAACATCACGGAGTCCCCTGATGTTAATCGGGTCTTGATTCGCTTGACGCTGCTG” returned a binding signal of 5.13 z-score. In turn, “CCGATTAACATCAAGCGTTCCCCTGATGTTAATCGGGTCTTGATTCGCTTGACGCTGCTG” gave a binding signal of 3.66 z-score. With “CCGATTAACATCAGGGGTTTTGATGATGTTAATCGGGTCTTGATTCGCTTGACGCTGCTG” the figure was 3.98 z-score; with “CCGATTAACATCAGGGGGAGTGATGATGTTAATCGGGTCTTGATTCGCTTGACGCTGCTG”, 4.48 z-score. With “CCGATTAACATCAGGGGATGACCTGATGTTAATCGGGTCTTGATTCGCTTGACGCTGCTG” the figure was 3.42 z-score; with “CCGATTAACATCAAAATTCCCGGTGATGTTAATCGGGTCTTGATTCGCTTGACGCTGCTG”, 4.89 z-score; with “CCGATTAACATCAGGGAGCCCCCTGATGTTAATCGGGTCTTGATTCGCTTGACGCTGCTG”, 5.27 z-score. For the sequence “CCGATTAACATCACGGAAACCCCTGATGTTAATCGGGTCTTGATTCGCTTGACGCTGCTG”, the binding signal turned out to be 4.6 z-score.
